Assay results reported in PubChem BioAssay (NCATS).
Where “and” joins values, the source holds several entries; their conditions need not be identical. Equal entries are not always repeated. Records with an inconclusive call do not appear. A call without a number means that no potency is given here. Calls of active or inactive are those of the source. Unless noted, the call rests on the fitted dose curve; in most records, active means well fitted curve in the direction sought with a large enough effect; inconclusive means small, poorly fitted or top-dose-only effect, or another doubt; inactive means no such curve, though single readings can be large; an effect the other way counts as inactive or inconclusive.

Legend:
[1] = target: Glutaminase kidney isoform, mitochondrial (Homo sapiens) (UniProt O94925); assay: qHTS for Inhibitors of Glutaminase (GLS): LOPAC Validation (AID 624146);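 further: glutamate product detected by oxidase and peroxidase coupled Amplex red fluorescence gain; nearly all actives have a fitted effect of over 60% in size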
Sequence of Glutaminase kidney isoform, mitochondrial (Homo sapiens) (O94925 whole entry, looked up, canonical isoform): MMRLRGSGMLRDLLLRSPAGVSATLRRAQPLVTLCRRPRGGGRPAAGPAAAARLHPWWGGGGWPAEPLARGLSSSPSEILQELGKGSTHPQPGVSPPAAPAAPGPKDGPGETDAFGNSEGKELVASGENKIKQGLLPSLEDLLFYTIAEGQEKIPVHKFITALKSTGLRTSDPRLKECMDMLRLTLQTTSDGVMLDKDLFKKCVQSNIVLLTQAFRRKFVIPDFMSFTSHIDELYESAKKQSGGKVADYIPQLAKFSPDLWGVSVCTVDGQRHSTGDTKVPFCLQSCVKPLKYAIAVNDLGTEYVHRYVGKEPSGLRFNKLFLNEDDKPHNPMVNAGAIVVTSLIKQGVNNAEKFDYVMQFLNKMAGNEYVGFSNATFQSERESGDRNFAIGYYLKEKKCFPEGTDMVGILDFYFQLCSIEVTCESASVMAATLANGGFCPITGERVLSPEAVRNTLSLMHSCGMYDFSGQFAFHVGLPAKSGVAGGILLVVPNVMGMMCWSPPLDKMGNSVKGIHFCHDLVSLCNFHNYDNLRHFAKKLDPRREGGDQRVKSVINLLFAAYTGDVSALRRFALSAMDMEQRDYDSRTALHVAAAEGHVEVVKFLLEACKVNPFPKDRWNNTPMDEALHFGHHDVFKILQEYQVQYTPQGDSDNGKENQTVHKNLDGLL
Outline: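 Read-out is an Amplex red fluorescence increase coupled through glutamate oxidase and HRP, measured before and after 30 min room-temperature incubation. hKGA is in 45 mM KH2PO4 (pH 8.2) with 0.02% Tween-20; glutamine added as 1mM solution.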

[2] = target: Glucagon-like peptide 1 receptor (Homo sapiens) (UniProt P43220); assay: qHTS of GLP-1 Receptor Agonists: LOPAC Validation (AID 624148);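 further: luminescence from a luciferase reporter switched on by cAMP; higher luminescence signal means agonism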
Sequence of Glucagon-like peptide 1 receptor (Homo sapiens) (P43220 whole entry, looked up): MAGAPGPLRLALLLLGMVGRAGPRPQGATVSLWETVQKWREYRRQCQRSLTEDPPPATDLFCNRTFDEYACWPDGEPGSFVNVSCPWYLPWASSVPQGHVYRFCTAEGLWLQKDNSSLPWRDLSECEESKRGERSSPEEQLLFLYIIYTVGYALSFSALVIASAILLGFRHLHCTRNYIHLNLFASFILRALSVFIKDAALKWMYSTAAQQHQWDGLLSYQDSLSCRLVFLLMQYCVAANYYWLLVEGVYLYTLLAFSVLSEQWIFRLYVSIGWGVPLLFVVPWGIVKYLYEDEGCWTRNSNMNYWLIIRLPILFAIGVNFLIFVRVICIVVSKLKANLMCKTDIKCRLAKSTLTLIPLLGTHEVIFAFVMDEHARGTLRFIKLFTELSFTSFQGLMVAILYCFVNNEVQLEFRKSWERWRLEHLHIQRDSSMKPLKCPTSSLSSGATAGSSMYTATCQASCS
Outline: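 Agonism scored as increased luciferase luminescence driven by cAMP in HEK293 clones carrying GLP-1R. Cells settled 12 hours, received compound for 4-6 hr at 37 deg C, 5% CO2, and were read after 12 min detection reagent at RT.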

[3] = qHTS of Nrf2 Activators: LOPAC Validation (AID 624149)
Outline: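 Luminescence read-out of ARE-luciferase activation: AREc32_Fluc cells treated with compounds for 24 hr at 37 deg C, then lysed with Steady-Glo for 30 min at room temperature before reading.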

[4] = HTS Assay for Allosteric Antagonists of the Human D2 Dopamine Receptor: Hit Validation in HTRF (AID 624455);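 further: stable D1 dopamine receptor cell line scored for blocking the D1 response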
Outline: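 First, antagonism was screened by calcium flux in a force-coupled, inducible Hek293 Trex D2 line challenged with EC80 dopamine. Hits then went into an HTRF assay in cells stably expressing D1, testing inhibition of the D1 response.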

[5] = Cytotoxicity counterscreen for NFkB agonists and antagonists (AID 624476);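 further: cells exposed to compound for 48 hours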; further: potency means the concentration at half of the fitted maximal effect
[6] = qHTS Assay for Identification of Small Molecule Agonists for NFkB Signaling Pathway. (AID 624478);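 further: compounds tested together with TNF alpha at its EC50 of 10 pM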
Outline: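 ME-180 cervical carcinoma, stable NFkB-RE beta-lactamase reporter; 1000 cells/well, overnight attachment; cpd + TNF alpha 10 pM final, 5 h 37 C; LiveBLAzer 2 h RT; FRET 460/530 nm, ex 405 nm.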

[7] = qHTS Assay for Identification of Small Molecule Antagonists for NFkB Signaling Pathway. (AID 624479; calls by dose curve;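 further: pathway stimulated with TNF alpha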; further: potency means the concentration at half of the fitted maximal effect)
[8] = Cell Proliferation Assay against the TMD8 Cell Line (AID 651645); conditions: TMD8 DLBCL cell line proliferation/viability; at 46.1 µM (top of the series) unless noted;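 further: cells exposed to compound for 48 h before reading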
Outline: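 Viability by CellTiter-Glo after 48 h compound exposure of 500 log-phase TMD8 cells per well (RPMI, 5% FBS). Percent activity scaled between DMSO (100%) and 9.2 uM final bortezomib (0%).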

[9] = Cell Proliferation Assay against the HBL1 Cell Line (AID 651646); conditions: HBL1 DLBCL cells; at 46.1 µM (top of the series) unless noted;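 further: cells exposed to compound for 48 h before reading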
Outline: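 Luminescent ATP read-out (CellTiter-Glo) after 48 h compound exposure of HBL1 cells at 37 °C; percent activity was scaled between DMSO as 100% and 9.2 uM bortezomib (final) as 0%.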

[10] = Cell Proliferation Assay against the TMD8 Cell Line (Caspase readout at 16 hrs) (AID 651712); further: potency means the concentration at half of the fitted maximal effect
Outline: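 Apoptotic response of TMD8 cells was judged from caspase 3/7 activation following a 16 hour compound incubation at 37 °C. Luminescent signal was converted to percent activity, with DMSO set as 0% and 9.2 uM final bortezomib as 100%.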

[11] = Cell Proliferation Assay against the TMD8 Cell Line (Caspase readout at 8 hrs) (AID 651713); further: potency means the concentration at half of the fitted maximal effect
Outline: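 Seed log-phase TMD8 cells, add compound by pin tool, incubate 8 h at 37C under 5% CO2, equilibrate to room temperature, add Caspase-Glo, wait 15 min, read luminescence; percent activity uses DMSO and 9.2 uM bortezomib controls.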

[12] = qHTS of Trypanosoma Brucei Inhibitors: LOPAC Validation (AID 624147)
Outline: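 Quantitative HTS: titrated library compounds versus trypanosomal pyruvate kinase in TEA buffer (pH 7.2) containing KCl, MgCl2, BSA and Tween-20. Reactions were initiated with ADP, 130 uM final. Kinase-Glo Plus luminescence was read after 45 min at RT.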

[13] = qHTS assay for small molecule agonists of the antioxidant response element (ARE) signaling pathway (AID 651741; active means well fitted activation curve with a large enough effect in the signal ratio; the % refers to the signal ratio; further: potency means the concentration at half of the fitted maximal effect)
Outline: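 Quantitative HTS in HepG2 cells stably expressing an ARE-beta-lactamase reporter; 16 h compound exposure at 37 C, followed by 2 h room-temperature incubation with LiveBLAzer B/G FRET substrate and fluorescence measurement.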

[14] = qHTS assay for small molecule activators of the p53 signaling pathway (AID 651743; active means well fitted activation curve with a large enough effect in the signal ratio, not every such curve was filed as active; the % refers to the signal ratio); conditions: HCT-116 p53RE-bla, beta-lactamase FRET ratio, 16 h; stronger effect = higher value
Outline: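 Read-out is fluorescence intensity from the LiveBLAzer B/G FRET substrate, added for 2 hours at room temperature after HCT-116 p53RE-bla cells had been incubated with compounds for 16 hours at 37 C.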

[15] = qHTS assay for small molecule activators of the nuclear factor-kappa B (NF-kB) signaling pathway (AID 651749; active means well fitted activation curve with a large enough effect in the signal ratio; the % refers to the signal ratio); conditions: NF-kB-bla ME-180 cells, beta-lactamase FRET ratio, 16 h; stronger effect = higher value
Outline: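 Readout: beta-lactamase reporter driven by an NF-kB response element, detected fluorescently as loss of FRET. Cells were the ME-180 line, treated 16 hr at 37C with pin-transferred compound.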

[16] = target: Tumor necrosis factor (Homo sapiens) (UniProt P01375); assay: qHTS assay to identify small molecules that stimulate Tumor Necrosis Factor-alpha (TNF-alpha) secretion (AID 651757; active means well fitted curve in the direction sought with a large enough effect in the signal ratio; the % refers to the signal ratio)
Sequence of Tumor necrosis factor (Homo sapiens) (P01375 whole entry, looked up): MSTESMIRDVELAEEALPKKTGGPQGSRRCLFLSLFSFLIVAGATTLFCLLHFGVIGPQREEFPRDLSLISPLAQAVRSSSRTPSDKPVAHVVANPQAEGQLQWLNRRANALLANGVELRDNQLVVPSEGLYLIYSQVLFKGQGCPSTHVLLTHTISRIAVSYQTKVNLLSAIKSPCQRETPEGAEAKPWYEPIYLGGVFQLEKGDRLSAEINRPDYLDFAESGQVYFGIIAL
Outline: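 Read-out is HTRF, a TR-FRET sandwich of cryptate- and XL665-labeled anti-TNF-alpha antibodies detecting cytokine secreted by THP-1 cells. Cells had been incubated with test compounds at 37 C for 17 hrs beforehand.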

[17] = qHTS assay for small molecule disruptors of the mitochondrial membrane potential - 1 hr assay (AID 651754; calls by dose curve; further: potency means the concentration at half of the fitted maximal effect; nearly all actives have a fitted effect of over 35% in size)
Outline: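 HepG2, 2,000 cells/well, overnight attachment; cpd or DMSO 1 hr, 37C/5% CO2; Mito-MPS dye 30 min, 37C; fluorescence monomer (490/535) and aggregate (540/590).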

[18] = qHTS assay for small molecule disruptors of the mitochondrial membrane potential - 5 hr assay (AID 651755; calls by dose curve; further: potency means the concentration at half of the fitted maximal effect; nearly all actives have a fitted effect of over 40% in size)
Outline: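 HepG2, 2,000 cells/well, overnight attach; cpd or DMSO 5 hr, 37C/5% CO2; Mito-MPS 30 min 37C; fluor 490/535 + 540/590 nm.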

[19] = qHTS assay to identify small molecules that stimulate interleukin-8 (IL-8) secretion (AID 651758; active means well fitted activation curve with a large enough effect in the signal ratio; the % refers to the signal ratio)
Outline: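 Secreted IL-8 measured by TR-FRET sandwich (cryptate and XL665 antibodies) from THP-1 cells exposed to compound overnight (16 hrs, 37 C).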

Structure (SMILES): C[N+](C)(C)CC(=O)O
- Potency [1]: inactive
- outcome [2]: inactive
- outcome [3]: inactive
- outcome [4]: inactive

Structure (SMILES): CC(C)(C(=O)NCC(F)(F)C(F)(F)F)C(=O)N[C@@H]1C(=O)Nc2ccccc2-c2ccccc21
- Potency [5]: inactive
- outcome [6]: inactive
- Potency [7]: inactive
- viability (% of control) [8]: 61.9%
- viability, percent of control [9]: 73.4%
- Potency [10]: inactive
- Potency [11]: inactive

Structure (SMILES): O=C(O)c1ccc(-c2cc3cccnc3c(-c3ccc4nonc4c3)n2)cc1
- Potency [5]: inactive
- outcome [6]: inactive
- Potency [7]: inactive
- viability (% of control) [8]: 111%
- viability, percent of control [9]: 91.1%
- Potency [10]: inactive
- Potency [11]: inactive

Structure (SMILES): CN(C)CCC(c1ccccc1)c1ccccn1 (centres undefined)
- Potency [1]: inactive
- outcome [12]: inactive
- outcome [3]: inactive
- outcome [4]: inactive
- Potency [13]: 37.6 µM (active)
- activation [14]: 1.39% (inactive)
- activation [15]: -0.458% (inactive)
- outcome [16]: inactive

Structure (SMILES): CC1(C)CCC2=C(O1)c1ccccc1C(=O)C2=O
- outcome [12]: inactive
- outcome [2]: inactive
- outcome [3]: inactive
- outcome [4]: inactive

Structure (SMILES): OC[C@H]1O[C@@H](n2cnc3c2NC=NC[C@@H]3O)C[C@H]1O
- Potency [5]: inactive
- outcome [6]: inactive
- Potency [7]: inactive
- viability (% of control) [8]: 95.3%
- viability, percent of control [9]: 105%
- Potency [10]: inactive
- Potency [11]: inactive

Structure (SMILES): O=c1cc(-c2ccc(O)cc2)oc2cc(O)cc(O)c12
- Potency [1]: inactive
- outcome [12]: inactive
- outcome [2]: inactive
- outcome [3]: inactive
- outcome [4]: inactive
- Potency [13]: 24.3 µM (active) and 33.5 µM (active)
- Potency [17]: 2.98 µM (active)
- Potency [18]: 5.96 µM (active)

Structure (SMILES): Cc1nc(N)sc1-c1ccnc(Nc2ccc(N3CCOCC3)cc2)n1
- Potency [5]: inactive
- outcome [6]: inactive
- Potency [7]: 2.66 µM (active)
- viability (% of control) [8]: 4.33%
- viability, percent of control [9]: 24.4%

Structure (SMILES): CCCCC1C(=O)N(c2ccccc2)N(c2ccccc2)C1=O
- Potency [1]: inactive
- outcome [12]: inactive
- outcome [2]: inactive
- outcome [3]: inactive
- outcome [4]: inactive
- Potency [13]: inactive
- activation [15]: -1.5% (inactive) and -1.29% (inactive)
- outcome [16]: inactive
- outcome [19]: inactive

Structure (SMILES): CC(C)(C)COc1ccc(-n2cc(C(=O)O)cn2)cc1C#N
- Potency [5]: inactive
- outcome [6]: inactive
- Potency [7]: inactive
- viability (% of control) [8]: 88.1%
- viability, percent of control [9]: 90.4%
- Potency [10]: inactive
- Potency [11]: inactive

Structure (SMILES): CCN(CC)CCNC(=O)c1ccc(N)cc1
- Potency [1]: inactive
- outcome [12]: inactive
- outcome [3]: inactive
- outcome [4]: inactive

Structure (SMILES): CC(C)(C)C(=O)Oc1ccc2c(c1)nc(NC(=O)c1cccc([N+](=O)[O-])c1)n2CCCO
- Potency [5]: inactive
- outcome [6]: inactive
- Potency [7]: 4.73 µM (active)
- viability (% of control) [8]: 0.179%
- viability, percent of control [9]: 16.8%
- Potency [10]: inactive
- Potency [11]: inactive

Structure (SMILES): CC(C)(C)c1cc(C(=O)O)c(NC(=O)Nc2ccc3[nH]ncc3c2)s1
- Potency [5]: inactive
- outcome [6]: inactive
- Potency [7]: inactive
- viability (% of control) [8]: 99.7%
- viability, percent of control [9]: 100%
- Potency [10]: inactive
- Potency [11]: inactive

Structure (SMILES): CN(C)Cc1ccc(-c2nc3cccc4c3n2CCNC4=O)cc1
- Potency [5]: inactive
- outcome [6]: inactive
- Potency [7]: 23.7 µM (active)
- viability (% of control) [8]: 17%
- viability, percent of control [9]: 60.9%

Structure (SMILES): CC(C)C(=O)Nc1ncc(-c2cc(C(F)F)nn2-c2c(Cl)cccc2Cl)s1
- Potency [5]: inactive
- outcome [6]: inactive
- Potency [7]: 18.8 µM (active)
- viability (% of control) [8]: 9.91%
- viability, percent of control [9]: 14.4%
- Potency [10]: 16.6 µM (active)
- Potency [11]: inactive

Structure (SMILES): Clc1ccc(-c2nc3sccn3c2C=NOCc2ccc(Cl)c(Cl)c2)cc1
- outcome [6]: inactive
- Potency [7]: inactive
- viability (% of control) [8]: 74.9%
- viability, percent of control [9]: 4.32%
- Potency [10]: inactive
- Potency [11]: inactive

Structure (SMILES): COc1cc2nc(-c3ccc(N4CCN(C)CC4)cc3)nc(NCCN3CCOCC3)c2cc1OC
- Potency [7]: inactive
- viability (% of control) [8]: 1.8%
- viability, percent of control [9]: 5.66%
- Potency [11]: 29.6 µM (active)

Structure (SMILES): CC(=O)N(C)C1(c2ccccc2)CCN(CCC[C@]2(c3ccc(Cl)c(Cl)c3)CCCN(C(=O)c3ccccc3)C2)CC1
- Potency [5]: 23.5 µM (active)
- outcome [6]: inactive
- viability (% of control) [8]: 1.74%
- viability, percent of control [9]: 1.69%
- Potency [10]: 11.8 µM (active)

Structure (SMILES): CO[C@@H](C(=O)N1Cc2[nH]nc(NC(=O)c3ccc(N4CCN(C)CC4)cc3)c2C1)c1ccccc1
- Potency [5]: inactive
- outcome [6]: inactive
- viability (% of control) [8]: 3.09%
